# Bioassay records deposited in PubChem by National Center for Advancing Translational Sciences (NCATS).
# This is a sample that favours compounds with a hit; in the whole collection about 6.2% have one here.
# FMDV inh = High Throughput Screening for Foot and Mouth Disease Virus Antivirals | FMDV antiviral cell-based qHTS | AID 1159524, 2015 | Potency, µM (top dose mostly 57.9 µM), for inactives: at the top dose activity change, negative = inhibition, hits mostly inhibitors | 410,000 tested, 1.2% active; calls by dose curve; tested in HEK293T cells; also: read-out not given here; potency is read from the fitted curve at half-maximal effect; nearly all actives have a fitted effect of over 45% in size
# HCMV inh = qHTS Assay for inhibitors of the human cytomegalovirus (HCMV) | HFF cells, HCMV-luciferase reporter, 72 h; active compounds read low | activity change, negative = inhibition, % at 57.5 µM | 410,000 tested, 4.5% active | AID 1259415, 2018; in the data active = activity change below about -60%; inconclusive = no clear call, values can overlap the other calls; inactive = above about -39%
#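 Two compound doses tested in HFFs infected with HCMV-luciferase, MOI 1 PFU/cell, 72 h at 37C. Lysate luminescence read with OneGlo; data normalized against buffer-only and 10uM Salinomycin inhibitor controls.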
# Lassa entry inh = qHTS for Inhibitors of binding or entry into cells for Lassa Virus | 300,000 tested, 1.2% active | AID 540256, 2011 | Lassa virus pseudotype entry inhibition, cell reporter | Potency, µM (titrated, usually from 37.9 µM), for the others: at the top dose activity change, negative = inhibition, hits mostly inhibitors; calls by dose curve; tested in HEK293 cells; also: potency is read from the fitted curve at half-maximal effect; nearly all actives have a fitted effect of over 50% in size
# MARV entry inh = qHTS for inhibitors of binding or entry into cells for Marburg Virus; Potency, µM (titrated, usually from 37.8 µM), inactives show at the highest dose activity change, negative = inhibition, usual class: inhibitors; Marburg virus pseudotyped entry inhibition, cell reporter; 300,000 tested, 1.8% active; calls by dose curve; tested in HEK293 cells; also: potency is read from the fitted curve at half-maximal effect
# * marks the source's active call; other numbers are inactive results; ? = inconclusive; . = not tested or not shown; [ ] = remark or other dose. % is scaled to controls: 0 for no effect and ±100 for the full control effect.
SMILES,FMDV inh,HCMV inh,Lassa entry inh,MARV entry inh
Clc1ccc2[nH]cc(-c3nnnn3-c3ccc4ccccc4c3)c2c1,-0.9%,-61.7*,-18.4%,?
C#C[C@]1(O)CC[C@H]2[C@@H]3CCC4=CC(=O)CC[C@]4(C)[C@H]3CC[C@@]21C,-4.6%,67.8,2.1%,-1.3%
CC(C)C[C@H]1CN([C@@H](Cc2ccccc2)CN2CCC[C@H]2CN2C(=O)C(=O)NC[C@@H]2Cc2ccc(O)cc2)C(=O)C(=O)N1CC1CCCCCC1,3.1%,-86.9*,.,.
CC(C)(C)OC(=O)N1CCC(c2c(C(=O)NC3CC3)cnn2-c2ccc(Cl)cc2)CC1,-6.9%,-10.1,?,?
Cc1ccccc1NC(=O)c1c2c(nc3ccccc13)CCC2,-14.6%,-70.9*,15.0%,10.4%[46.1 µM]
CN1C[C@H](C(=O)N[C@]2(C)O[C@@]3(O)[C@@H]4CCCN4C(=O)[C@H](Cc4ccccc4)N3C2=O)CC2c3cccc4[nH]cc(c34)C[C@H]21 (stereo partly specified),-1.7%,-18.6,.,.
COc1ccc(C(CC(=O)c2ccccc2)S(=O)(=O)c2ccc(C)cc2)cc1 (stereo unspecified),79.2%,-105.4*,-2.7%,0.8%
COc1cccc2sc(Nc3nnc(-c4ccc(F)cc4)o3)nc12,14.5%,30.2,.,.
CN1C(=O)C(C)(C)c2cc(S(=O)(=O)NCc3ccc(C(=O)Nc4ccc(Cl)cc4)cc3)ccc21,31.6µM*,?,?,.
Cc1cc(C(=O)Nc2nc(C)c(C(=O)N(C)C)s2)ccc1[N+](=O)[O-],-41.0%,-36.3,10µM*,?
CC(C)(C)c1cc(C(=O)N/N=C/c2ccc(F)cc2)n(-c2ccccc2)n1,-6.3%,-74.4*,-22.4%,?
COc1ccc2cc(CNCCOCCOCCNCc3ccc4cc(OC)ccc4c3)ccc2c1,39.8µM*,-97.6*,?,?
COc1ccc(NC(C)c2ccccc2)cc1 (stereo unspecified),28.2%,2.4,3.2%[46.1 µM],9.8%[46.1 µM]
CCn1cc(C(=O)N2CCCC(N3CCN(c4cccc(C(F)(F)F)c4)CC3)C2)cn1 (stereo unspecified),-23.7%,-27.5,.,.
COc1ccc(C2=Nn3c(nnc3-c3ccccc3OC)SC2)cc1OC,-18.9%,-96.9*,?,?
CCCCCC(=O)Nc1cc(S(=O)(=O)O)cc2cc(S(=O)(=O)O)cc(O)c12,-16.7%,-77.5*,19.5%,?
Cc1noc(/C=C/N(C)C)c1S(=O)(=O)N1CCCC(C(=O)NCc2ccccc2Cl)C1 (stereo unspecified),-12.4%,-97.9*,-9.4%,-3.3%
CCCOc1ccc(-c2nc(OC)c3ccccc3n2)cc1,20.4%,55.4,5.4%,?
Cc1cc(NCCCn2ccnc2)n2ncc(-c3ccccc3)c2n1,-3.5%,.,4.47µM*,?
Cc1ccn(CC(=O)N2CCCC(N3CCN(Cc4ccc5c(c4)OCO5)CC3)C2)n1 (stereo unspecified),-20.4%,-23.6,-1.4%,1.2%
COc1ccc(N2C(=O)C3CC(C)=C(C)CC3C2=O)c(OC)c1 (stereo unspecified),-21.8%,1.3,7.8%,-3.8%
c1ccc(-c2ccc3c(c2)c2c4n3CCN=C4CCC2)cc1,0.0%,-15.1,-5.4%,25.9µM*
Cc1cc(C(=O)N/N=C/c2cccn2C)n[nH]1,5.9%,8.4,7.2%,?
Cc1ccc(NCC(=O)Nc2cccc(F)c2)cc1S(=O)(=O)N1CCCCCC1,?,-97.7*,?,?
COc1cccc(-c2csc(N3CCN(C(=O)Nc4ccccc4Cl)CC3)n2)c1,5.3%,-18.9,.,.
SMILES,FMDV inh,HCMV inh,Lassa entry inh,MARV entry inh
CC(=O)Nc1ccc(CN(C)c2c(C)nc3ccc(C(=O)NC4CCN(Cc5ccccc5)CC4)cn23)cc1,-18.2%,-97.1*,.,.
O=C(COc1ccc([N+](=O)[O-])cc1)NC(=O)NC1CCS(=O)(=O)C1 (stereo unspecified),3.8%,-26.8,16.0%,11.2%
O=C(CSc1nccc(=O)[nH]1)Nc1ccc(Oc2ccccc2)cc1,-8.8%,-28.9,.,.
CCOC(=O)[C@H]1[C@H]2COc3ccc(OC)cc3[C@@H]2N2C(=O)c3cc(OC)ccc3NC(=O)[C@@]12C,-19.4%,-15.2,.,.
C=CCOC(=O)C1=C(C)NC(SCC(=O)Nc2ccc(C)c(Cl)c2)=C(C#N)C1c1ccco1 (stereo unspecified),-12.4%,?,-24.5%,10µM*
C=CCNC(=S)Nc1ccc(C)c(S(=O)(=O)N2CCCCC2)c1,12.3%,21.4,-26.7%,-13.9%
Cc1noc(C)c1S(=O)(=O)N1CCN(c2ccccc2)CC1,-15.4%,7.4,.,.
COc1ccc(OC)c(S(=O)(=O)Nc2ccc(Oc3ccccc3)cc2)c1,10.3%,-63.5*,-1.6%,-22.8%
COc1ccc(Cl)cc1NC(=S)NCCc1ccc(F)cc1,-14.7%,.,.,.
Cc1ccc(-c2c[n+](Cc3cccc(Cl)c3)c3n2CCC3)cc1,?,-86.5*,?,?
